# Biological target: AMP-activated protein kinase, AMPK (Homo sapiens) (UniProt P54646+O43741+P54619+Q9UGJ0+Q9Y478+Q13131+Q9UGI9)
# Assay: AMP-dependent Kinase enzyme assay. An in vitro enzyme assay that detects ADP turnover that is directly proportional to AMPK activity. This uses naive AMPK that is activated during the assay with MK-8722
# Assay type: functional
# Design: scale not given: direction of the effect not stated beside the values
# Conditions: 30 µM
row,Compound,Percent Effect [%]
1,CC(C(=O)NCC(C)(C)c1ccc2c(c1)OCCO2)n1cncn1 (stereo not given),11.3
2,Oc1ccc(N2CCC(Cc3ccccc3)CC2)nn1,9.16
3,O=C(Cc1ccc(Cl)s1)Nc1ccc2c(c1)C(=O)NC2=O,68.3
4,CC(C)[C@H]1CN(Cc2nccn2C)C[C@@H]1NC(=O)CCS(C)(=O)=O,1.59
5,Cc1nc(CN2CCCCC2Cn2cccn2)nc2ccccc12 (stereo not given),0.0601
6,CN1CCN([C@H]2CCN(C(=O)c3cc(Cl)cn3C)C[C@H]2CCCO)CC1,13.2
7,COc1cccc(CN(C)C(C)C(=O)Nc2nc(C)c(C)s2)c1 (stereo not given),5.13
8,COCCC1(C(=O)O)CCCN(c2cc(C)c3ccccc3n2)C1 (stereo not given),3.66
9,COc1ccc(S(=O)(=O)N2CCOC(C)(C(N)=O)C2)cc1 (stereo not given),15.5
10,COc1cccc2c1OCC(C(=O)NCc1ncc3c(n1)CCC3)C2 (stereo not given),6.59
11,Cn1cnnc1C1CCCN(Cc2nc(Cc3ccccc3)no2)C1 (stereo not given),12.2
12,CN(C)CC1(O)CCCN(C(=O)CCn2cc(Cl)cn2)C1 (stereo not given),4.94
13,CCOc1ccc(Br)cc1S(=O)(=O)N(CC)Cc1ccc(N(C)C)cc1,-7.47
14,CN(Cc1cccs1)Cc1nnsc1Cl,12.6
15,c1ccc(OCCCn2ccnc2-c2cn(C3CCNCC3)nn2)cc1,-1.92
16,O=C(c1cscn1)N1CCc2[nH]nc(Nc3ccccc3)c2C1,10.9
17,Cc1cc(CN(C)C(C(=O)O)c2ccc(C(C)(C)C)cc2)on1 (stereo not given),8.61
18,NC(=O)NC1CCN(Cc2ccccc2OCC(F)(F)F)CC1,-5.97
19,Cc1ccc(C(=O)NCc2cc(F)ccc2N2CCCN(C)CC2)o1,9.19
20,CC(C)c1nc(CN(C)C(=O)C(O)c2ccc(Cl)cc2)cs1 (stereo not given),-2.36

row,Compound,Percent Effect [%]
1,Oc1cc(C2CCCCN2Cc2cccs2)nc(-c2ccncc2)n1 (stereo not given),1.11
2,CCN(Cc1ccoc1)C(=O)Nc1ccccc1CN1CCOCC1,4.22
3,O=C(Nc1cccnc1)NC1CCN(c2ccccc2OC(F)F)C1 (stereo not given),0.675
4,Cc1cc(-n2cccn2)ccc1CN1CCOCC(CN(C)C)C1 (stereo not given),-0.486
5,Cc1nnc(CCNC(=O)Nc2ccc(S(C)(=O)=O)cc2)[nH]1,6.21
6,CNC(=O)c1cccnc1NCc1ccc(Cn2ccnc2)cc1,-1.78
7,Oc1cccc(CNCc2ccc(-n3cncn3)nc2)c1,2.63
8,Cc1ccnc2c1NC(=O)CN2C(=O)CCc1cccs1,-0.535
9,COc1cccc(-c2ncc(CN3CC[C@H]4CC[C@@H](C3)N4)s2)c1,7.14
10,CN(C)S(=O)(=O)NC1CCCc2c1cnn2-c1ccc(C(C)(C)C)cc1 (stereo not given),88.7
11,CC(C)Cn1ncc(C(=O)NS(=O)(=O)C2CCCC2)c1C1CC1,5.57
12,CCOc1ccccc1-n1c(C2CC(=O)N(C)C2)n[nH]c1=O (stereo not given),7.89
13,O=C(CCn1ccnc1)N1CCCC(n2cncn2)C1 (stereo not given),11.8
14,O=C(O)c1ccn(-c2ccccc2NC(=O)c2ccccc2Cl)n1,5.51
15,O=c1[nH]nc(C2CC2)n1-c1cccc(Cl)c1,-10.6
16,CCc1nccn1CC1CCCN1S(=O)(=O)N1CCCOCC1 (stereo not given),15.2
17,COCCNS(=O)(=O)c1c(C)sc2ccccc12,-3.2
18,CC(NC(=O)c1ccc2c(c1)COC2)c1cccc(N2CCOC2=O)c1 (stereo not given),5.03
19,CCCC(=O)NC1CCCN(Cc2cccs2)C1 (stereo not given),5.79
20,Cn1ccc(C(=O)N2CCCCC2c2cc(CCO)[nH]n2)n1 (stereo not given),30.2

# Source: ChEMBL document CHEMBL3988442, “University of Dundee, Small-Polar-MMV Screening Library” (2021)
